Measurements taken from PubChem BioAssay (EPA / NIEHS).
The source holds several records for some structures; these can differ, active in one and inactive in another. The source made the active and inactive calls. How the source made its calls: active means hit-call score of the fitted dose curve at least 0.9, where 1 is the maximum; inactive means score below 0.9.

Key:
[1] = read-out: Interleukin-1 alpha (IL1a), IL1A (gene 3552); assay: BSK_LPS_IL1a: BioMAP Diversity Plus: LPS Assay for Interleukin-1 alpha (IL1a) Biomarker Activity (AID 2283080); conditions: primary human HUVEC with PBMC; actives raise or lower the signal
Outline: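 HUVEC/PBMC co-culture, LPS system; 24 h after dosing; IL-1a by ELISA; gain or loss of signal fitted bidirectionally vs DMSO baseline.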

[2] = read-out: Monocyte Chemoattractant Protein-1 (MCP1), CCL2 (gene 6347); assay: BSK_LPS_MCP1: BioMAP Diversity Plus: LPS Assay for Monocyte Chemoattractant Protein-1 (MCP1) Biomarker Activity (AID 2283081); conditions: primary human HUVEC with PBMC; actives raise or lower the signal
Outline: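 ELISA read-out of MCP-1 after 24 h chemical dosing of a human umbilical vein endothelial cell/peripheral blood mononuclear cell co-culture stimulated with LPS. Gain or loss of signal fitted relative to DMSO controls.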

[3] = BSK_LPS_PGE2: BioMAP Diversity Plus: LPS Assay for Prostaglandin E2 (PGE2) Biomarker Activity (AID 2283082); conditions: primary human HUVEC with PBMC; actives raise or lower the signal
Outline: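 ELISA read-out of PGE2 from human umbilical vein endothelial cells co-cultured with peripheral blood mononuclear cells under LPS, 24 h post-dose. Gain or loss of signal scored relative to DMSO baseline.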

[4] = read-out: Macrophage colony-stimulating factor (MCSF), CSF1 (gene 1435); assay: BSK_LPS_MCSF: BioMAP Diversity Plus: LPS Assay for Macrophage colony-stimulating factor (MCSF) Biomarker Activity (AID 2283083); conditions: primary human HUVEC with PBMC; actives raise or lower the signal
Outline: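 HUVEC + PBMC co-culture (human primary), 24 h post-dose; M-CSF by ELISA; gain/loss of signal fitted bidirectionally vs DMSO baseline.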

[5] = read-out: Tissue Factor, F3 (gene 2152); assay: BSK_LPS_TissueFactor: BioMAP Diversity Plus: LPS Assay for Tissue Factor Biomarker Activity (AID 2283084); conditions: primary human HUVEC with PBMC; actives raise or lower the signal
Outline: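 HUVEC/PBMC co-culture, LPS-activated; CD142 ELISA read 24 h post-dose; bidirectional curve fit vs DMSO negative control.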

[6] = read-out: Tumor necrosis factor (Homo sapiens) (UniProt P01375); assay: BSK_LPS_TNFa: BioMAP Diversity Plus: LPS Assay for Tumour Necrosis Factor alpha (TNFa) Biomarker Activity (AID 2283085); conditions: primary human HUVEC with PBMC; actives raise or lower the signal;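 on AC50: TNFa protein level quantified by ELISA in the co-culture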
Outline: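 HUVEC/PBMC co-culture, LPS-stimulated; 24 h post-dose; TNFa by ELISA; gain or loss of signal fitted bidirectionally vs DMSO baseline.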

[7] = read-out: Vascular cell adhesion molecule 1 (VCAM1), VCAM1 (gene 7412); assay: BSK_LPS_VCAM1: BioMAP Diversity Plus: LPS Assay for Vascular cell adhesion molecule 1 (VCAM1) Biomarker Activity (AID 2283086); conditions: primary human HUVEC with PBMC; actives raise or lower the signal
Outline: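 ELISA read-out of VCAM-1 at 24 h post-dosing in an LPS-driven HUVEC/PBMC primary human co-culture; gain or loss of signal fitted bidirectionally against DMSO baseline. Cytotoxicity tracked in parallel cultures by SRB total-protein staining.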

[8] = read-out: CD38, CD38 (gene 952); assay: BSK_SAg_CD38: BioMAP Diversity Plus: SAg Assay for CD38 Biomarker Activity (AID 2283087); conditions: primary human HUVEC with PBMC; actives raise or lower the signal
Outline: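 Measures CD38 on a human endothelial/PBMC co-culture driven by SEB and TSST-1, 24 h after compound exposure, using ELISA with fluorescence detection; DMSO defines baseline for bidirectional curve fitting.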

[9] = read-out: CD40, CD40 (gene 958); assay: BSK_SAg_CD40: BioMAP Diversity Plus: SAg Assay for CD40 Biomarker Activity (AID 2283088); conditions: primary human HUVEC with PBMC; actives raise or lower the signal
Outline: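 HUVEC/PBMC co-culture, 24 h post-dose; CD40 by ELISA, fluorescence intensity; bidirectional fit vs DMSO negative control.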

[10] = read-out: CD69, CD69 (gene 969); assay: BSK_SAg_CD69: BioMAP Diversity Plus: SAg Assay for CD69 Biomarker Activity (AID 2283089); conditions: primary human HUVEC with PBMC; actives raise or lower the signal
Outline: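 Endothelial/PBMC co-culture; chemical added; 24 h incubation; CD69 ELISA with fluorescence detection; bidirectional fit vs DMSO.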

[11] = read-out: Monocyte Chemoattractant Protein-1 (MCP1), CCL2 (gene 6347); assay: BSK_SAg_MCP1: BioMAP Diversity Plus: SAg Assay for Monocyte Chemoattractant Protein-1 (MCP1) Biomarker Activity (AID 2283090); conditions: primary human HUVEC with PBMC; actives raise or lower the signal
Outline: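 Values derive from bidirectional fitting of ELISA-measured MCP1 against DMSO controls. Readings were taken 24 h after dosing human vascular endothelial cells co-cultured with peripheral blood mononuclear cells under superantigen stimulation.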

[12] = read-out: E-selectin (Homo sapiens) (UniProt P16581); assay: BSK_SAg_Eselectin: BioMAP Diversity Plus: SAg Assay for Eselectin Biomarker Activity (AID 2283091); conditions: primary human HUVEC with PBMC; actives raise or lower the signal
Outline: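 E-selectin ELISA readout at 24 h post-dosing in human umbilical vein endothelial cell/PBMC co-culture; gain or loss of signal fitted relative to DMSO baseline.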

[13] = read-out: Monokine induced gamma interferon (MIG), CXCL9 (gene 4283); assay: BSK_SAg_MIG: BioMAP Diversity Plus: SAg Assay for Monokine induced gamma interferon (MIG) Biomarker Activity (AID 2283092); conditions: primary human HUVEC with PBMC; actives raise or lower the signal
Outline: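 Measures CXCL9 protein by ELISA in a human vascular primary-cell co-culture (umbilical vein endothelium with PBMC) 24 h after chemical addition. Activity is scored up or down from the DMSO control.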

[14] = BSK_SAg_Proliferation: Cell Proliferation Assessment in the BioMAP Diversity Plus: SAg Assay (AID 2283095); conditions: primary human HUVEC with PBMC;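 further: relative cell number as total protein by SRB absorbance in sub-confluent culture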
Outline: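 HUVEC/PBMC co-culture, 96-well. TCA-fixed (10%), 0.1% SRB stain, A560 at 96 h. Protein content used as viability readout; bidirectional fitting vs DMSO control.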

[15] = BSK_SAg_SRB: Viability Assessment in the BioMAP Diversity Plus: SAg Assay (AID 2283096); conditions: primary human HUVEC with PBMC;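 further: cells read one day after compound addition; hits may be either gain or loss of signal compared with DMSO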
Outline: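 This overt-cytotoxicity endpoint quantifies protein in human endothelial/PBMC co-cultures at 24 h using SRB absorbance (560 nm) after trichloroacetic acid fixation. Values reflect signal change from the DMSO negative control, fitted bidirectionally.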

[16] = read-out: Interleukin-8 (IL8), CXCL8 (gene 3576); assay: BSK_SAg_IL8: BioMAP Diversity Plus: SAg Assay for Interleukin-8 (IL8) Biomarker Activity (AID 2283094); conditions: primary human HUVEC with PBMC; actives raise or lower the signal
Outline: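 HUVEC/PBMC co-culture, 24 h post-dose; IL-8 by ELISA. Gain or loss of signal fitted bidirectionally vs DMSO baseline.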

[17] = BSK_SAg_PBMCCytotoxicity: PBMC Cytotoxicity Assessment in the BioMAP Diversity Plus: SAg Assay (AID 2283093); conditions: primary human HUVEC with PBMC;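 further: PBMC viability measured as Alamar Blue reduction fluorescence at 546/580 nm; fitted both ways against DMSO so a hit may be loss or gain of signal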
Outline: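 Alamar Blue reduction (6 h, 546/580 nm) reports PBMC cytotoxicity after 90 h superantigen activation (SEB, TSST-1; 20 ng/mL final each) with 1 h compound pre-treatment. Gain or loss of signal fitted versus DMSO.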

Chain of Tumor necrosis factor (Homo sapiens) (P01375 whole entry, looked up): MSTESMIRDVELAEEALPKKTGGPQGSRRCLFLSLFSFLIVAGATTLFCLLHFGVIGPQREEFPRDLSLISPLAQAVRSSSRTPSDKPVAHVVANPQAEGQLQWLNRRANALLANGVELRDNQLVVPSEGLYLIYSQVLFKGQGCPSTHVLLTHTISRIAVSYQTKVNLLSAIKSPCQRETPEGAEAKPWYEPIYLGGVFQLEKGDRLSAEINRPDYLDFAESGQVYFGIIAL
Chain of E-selectin (Homo sapiens) (P16581 whole entry, looked up): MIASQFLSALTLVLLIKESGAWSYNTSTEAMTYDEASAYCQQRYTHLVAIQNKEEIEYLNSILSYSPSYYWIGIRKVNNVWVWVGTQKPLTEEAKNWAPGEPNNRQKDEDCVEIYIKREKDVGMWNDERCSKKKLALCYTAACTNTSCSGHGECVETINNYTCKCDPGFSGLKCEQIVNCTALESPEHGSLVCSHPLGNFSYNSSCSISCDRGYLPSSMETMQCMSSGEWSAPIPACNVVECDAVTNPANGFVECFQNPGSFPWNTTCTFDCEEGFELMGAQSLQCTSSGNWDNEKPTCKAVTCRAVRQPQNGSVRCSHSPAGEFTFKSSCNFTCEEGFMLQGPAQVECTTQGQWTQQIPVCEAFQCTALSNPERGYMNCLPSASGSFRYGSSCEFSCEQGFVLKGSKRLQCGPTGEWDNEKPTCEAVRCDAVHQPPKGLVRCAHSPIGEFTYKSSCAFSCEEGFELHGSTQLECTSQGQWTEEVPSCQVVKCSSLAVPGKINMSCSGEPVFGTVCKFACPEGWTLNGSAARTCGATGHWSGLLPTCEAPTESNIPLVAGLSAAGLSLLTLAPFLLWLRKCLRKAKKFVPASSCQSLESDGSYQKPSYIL

C=CC(F)(F)C(F)(F)C(F)(F)C(F)(F)C(F)(F)C(F)(F)C(F)(F)C(F)(F)F
outcome [1]: inactive | outcome [2]: inactive | outcome [3]: inactive | outcome [4]: inactive | outcome [5]: inactive | outcome [6]: inactive | outcome [7]: inactive | outcome [8]: inactive | outcome [9]: inactive | outcome [10]: inactive | outcome [11]: inactive | outcome [12]: inactive | outcome [13]: inactive | outcome [14]: inactive | outcome [15]: inactive

C=CC/C=C/C/C=C/C/C=C/C
outcome [1]: inactive | outcome [2]: inactive | outcome [3]: inactive | outcome [4]: inactive | outcome [5]: inactive | AC50 [6]: 628 nM (active) | outcome [7]: inactive | outcome [8]: inactive | outcome [9]: inactive | outcome [10]: inactive | outcome [11]: inactive | outcome [12]: inactive | outcome [13]: inactive | outcome [16]: inactive | outcome [14]: inactive | outcome [15]: inactive

O=C(O)C(F)(F)C(F)(F)C(F)F
outcome [1]: inactive | outcome [2]: inactive | outcome [3]: inactive | outcome [4]: inactive | outcome [5]: inactive | outcome [6]: inactive | outcome [7]: inactive | outcome [8]: inactive | outcome [9]: inactive | outcome [10]: inactive | outcome [11]: inactive | outcome [12]: inactive | outcome [13]: inactive | outcome [17]: inactive | outcome [14]: inactive | outcome [15]: inactive

O=S(=O)(OCC(F)F)C(F)(F)F
outcome [1]: inactive | outcome [2]: inactive | outcome [3]: inactive | outcome [4]: inactive | outcome [5]: inactive | outcome [6]: inactive | outcome [7]: inactive | AC50 [8]: 220 nM (active) | outcome [8]: inactive | outcome [9]: inactive | outcome [10]: inactive | outcome [11]: inactive | outcome [12]: inactive | outcome [13]: inactive | outcome [17]: inactive | outcome [14]: inactive | outcome [15]: inactive

C=C(C)C(=O)OCC(F)(F)C(F)(F)C(F)(F)F
outcome [1]: inactive | outcome [2]: inactive | outcome [3]: inactive | outcome [4]: inactive | outcome [5]: inactive | outcome [6]: inactive | outcome [7]: inactive | outcome [8]: inactive | outcome [9]: inactive | outcome [10]: inactive | outcome [11]: inactive | outcome [12]: inactive | outcome [13]: inactive | outcome [14]: inactive | outcome [15]: inactive

O=C(O)C(F)(OC(F)(F)C(F)(OC(F)(F)C(F)(OC(F)(F)C(F)(F)C(F)(F)F)C(F)(F)F)C(F)(F)F)C(F)(F)F (centres undefined)
outcome [1]: inactive | outcome [2]: inactive | outcome [3]: inactive | outcome [4]: inactive | outcome [5]: inactive | outcome [6]: inactive | outcome [7]: inactive | outcome [8]: inactive | outcome [9]: inactive | outcome [10]: inactive | outcome [11]: inactive | outcome [12]: inactive | outcome [13]: inactive | outcome [14]: inactive | outcome [15]: inactive
